Reference: the supplement of paper PMC10646978
± gives the standard deviation.

Assays:
Details in all cases: modulator concentration 10 µM
[1] = tested on: RAW-Dual (murine macrophage reporter line); assay: NF-kB reporter (SEAP) activity fold change vs agonist alone; higher = enhanced NF-kB activity
Outline: (§1)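 Compound reached 10 μM final in each well by pin transfer, onto RAW-Dual murine macrophage reporter cells seeded at 50 000 per well in 384-well plates. After 1 hour at 37 °C, the cells were stimulated overnight with a PRR agonist. SEAP in the supernatant was read with QUANTI-Blue at 620 nm absorbance for NF-κB, and Lucia luciferase was read with QUANTI-Luc luminescence for IRF. Each signal was turned into fold change against the mean agonist-only control on the same plate, and two replicate plates were averaged with propagated errors.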

[2] = tested on: RAW-Dual (murine macrophage reporter line); assay: IRF reporter (Lucia luciferase) activity fold change vs agonist alone; higher = enhanced IRF activity
Outline: as §1

[3] = tested on: RAW-Dual (murine macrophage reporter line); assay: viability score (confluency relative to resting cells, overnight) (fraction); higher = more viable, active = viable (0.7 or more)
Outline: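 RAW-Dual macrophages in 384-well plates were treated overnight with compound at 10 μM final. IncuCyte imaging recorded confluency, and IncuCyte software built two confluency masks across every imaged well. The viability score expresses confluency relative to resting cells and was judged against a cutoff, which a compound met only if both masks exceeded 70% of resting cells.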

[4] = agonist: CpG ODN 1826 0.5 ug/mL

SMILES | NF-kB reporter [1, 4] | NF-kB reporter ([1]; agonist: LPS 0.1 ug/mL) | NF-kB reporter ([1]; agonist: MPLA […]) | IRF reporter ([2]; agonist: 3'3'-cGAMP 10 ug/mL) | IRF reporter ([2]; agonist: LPS 0.1 ug/mL) | IRF reporter ([2]; agonist: MPLA […]) | viability score [3]
Cc1nn2c(=O)c(Cc3ccccc3)c(C)[nH]c2c1-c1ccccc1 | 0.777 ± 0.068 | 0.878 ± 0.082 | 1.06 ± 0.11 | 1.09 ± 0.057 | 1.26 ± 0.074 | 1.36 ± 0.11 | 1 (active)
COc1ccc(CNS(=O)(=O)c2ccc3ccccc3c2)cc1 | 0.795 ± 0.074 | 0.899 ± 0.079 | 1.13 ± 0.11 | 0.974 ± 0.052 | 1.49 ± 0.11 | 1.7 ± 0.17 | 0.972 (active)
CC(=NNC(=O)CSc1nc2ccccc2n1Cc1ccccc1)c1ccc(Br)cc1 | 0.996 ± 0.12 | 0.996 ± 0.1 | 1.04 ± 0.036 | 0.942 ± 0.042 | 0.946 ± 0.16 | 1.01 ± 0.29 | 0.996 (active)
COc1ccc(CNCc2cccc3ccccc23)c(OC)c1 | 0.108 ± 0.013 | 0.586 ± 0.065 | 0.607 ± 0.063 | 0.968 ± 0.076 | 1.21 ± 0.12 | 1.36 ± 0.22 | 0.354 (inactive)
CCN(CC)CC#CCOC(=O)C(O)(c1ccccc1)C1CCCCC1.Cl (stereo not given) | 0.873 ± 0.057 | 1.01 ± 0.11 | 1.05 ± 0.084 | 0.998 ± 0.047 | 1.12 ± 0.2 | 1.19 ± 0.29 | 1.02 (active)
Cc1occc1C(=O)NN=Cc1cc([N+](=O)[O-])ccc1O | 1.12 ± 0.11 | 0.959 ± 0.12 | 1.16 ± 0.079 | 0.681 ± 0.096 | 1.23 ± 0.095 | 1.27 ± 0.28 | 0.997 (active)
O=C(C=Cc1ccc(O)cc1)c1ccc(O)cc1O | 1.33 ± 0.36 | 1.09 ± 0.054 | 1.74 ± 0.12 | 0.305 ± 0.012 | 0.966 ± 0.1 | 0.81 ± 0.13 | 0.979 (active)
CCNc1cc(C)nc(Nc2ccc(NC(=O)c3ccc(OC)c(OC)c3)cc2)n1 | 0.118 ± 0.0094 | 1.32 ± 0.11 | 1.74 ± 0.17 | 0.72 ± 0.023 | 1.19 ± 0.18 | 1.29 ± 0.27 | 0.977 (active)
CSc1nc(C(C)(C)C)cc(C(F)(F)F)c1C#N | 0.738 ± 0.061 | 0.955 ± 0.15 | 1.12 ± 0.049 | 0.998 ± 0.05 | 0.855 ± 0.12 | 0.923 ± 0.26 | 0.996 (active)
CCOC(=O)Cc1nnnn1C | 0.888 ± 0.27 | 1.02 ± 0.11 | 1.01 ± 0.14 | 1 ± 0.026 | 1.14 ± 0.15 | 1.17 ± 0.13 | 1 (active)
COc1ccc(NC(=O)CCn2nc(C)nc2C)cc1 | 1.04 ± 0.099 | 1.07 ± 0.085 | 0.963 ± 0.12 | 0.961 ± 0.049 | 1.09 ± 0.068 | 1.01 ± 0.12 | 1 (active)
O=C(O)c1cc(NC(=O)c2ccc(Cl)c([N+](=O)[O-])c2)cc(C(=O)O)c1 | 1.08 ± 0.11 | 0.973 ± 0.064 | 1.02 ± 0.045 | 1.03 ± 0.19 | 1.04 ± 0.088 | 1.08 ± 0.17 | 1 (active)
COc1ccc(C2OCC3C(c4ccc(OC)c(OC)c4)OCC23)cc1OC (stereo not given) | 1.18 ± 0.091 | 1.03 ± 0.094 | 1.08 ± 0.11 | 1.11 ± 0.088 | 1.07 ± 0.13 | 1.21 ± 0.23 | 1.01 (active)
O=C(OC1Cc2c(O)cc(O)cc2OC1c1cc(O)c(O)c(O)c1)c1cc(O)c(O)c(O)c1 (stereo not given) | 0.321 ± 0.094 | 1.04 ± 0.083 | 1.02 ± 0.092 | 0.822 ± 0.029 | 1.13 ± 0.22 | 1.06 ± 0.1 | 1.01 (active)
COc1cc(C(C)=O)ccc1OCCCN1CCC(c2noc3cc(F)ccc23)CC1 | 0.986 ± 0.15 | 1.17 ± 0.31 | 0.924 ± 0.056 | 0.834 ± 0.027 | 1.19 ± 0.2 | 1.12 ± 0.11 | 0.991 (active)
